Laboratory results published in PubChem BioAssay.
The source made the active and inactive calls.

What was measured:
Albumin (Bos taurus) = Albumin (Bos taurus) (UniProt P02769); test: bovine serum albumin binders on microarray, profiling panel, artefact control for SMM control protein annotation, biochemical, small-molecule microarray, Alexa647 label, 635/667 nm fluorescence (AID 1118); conditions: BSA-A647 binding, fluorescence 635 nm, higher = more signal;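 further: score merges 667 nm emission intensity and signal-to-noise per printed compound spot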
Sequence of Albumin (Bos taurus) (P02769 whole entry, looked up): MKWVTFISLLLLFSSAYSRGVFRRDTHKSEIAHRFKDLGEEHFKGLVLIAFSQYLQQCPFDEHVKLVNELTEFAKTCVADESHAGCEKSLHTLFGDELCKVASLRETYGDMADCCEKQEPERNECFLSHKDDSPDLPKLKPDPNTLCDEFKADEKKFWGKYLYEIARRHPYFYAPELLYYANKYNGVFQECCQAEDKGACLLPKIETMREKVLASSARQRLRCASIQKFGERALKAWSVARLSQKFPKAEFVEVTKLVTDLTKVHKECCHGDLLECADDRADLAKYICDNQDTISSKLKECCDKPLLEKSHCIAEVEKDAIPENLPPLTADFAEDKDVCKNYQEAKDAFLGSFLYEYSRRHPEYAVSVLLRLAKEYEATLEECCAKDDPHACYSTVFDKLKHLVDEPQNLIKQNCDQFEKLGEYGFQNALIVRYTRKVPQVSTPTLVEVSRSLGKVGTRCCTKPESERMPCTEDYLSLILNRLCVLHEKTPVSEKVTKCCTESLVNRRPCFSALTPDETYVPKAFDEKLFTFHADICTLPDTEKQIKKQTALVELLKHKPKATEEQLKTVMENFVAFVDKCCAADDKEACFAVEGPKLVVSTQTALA

[1] = small-molecule microarray binders of probe aXIP, primary screen, biochemical, NeuroSMM set, 635/667 nm fluorescence (AID 1119); conditions: higher = more signal, called active from +8 up or from −8 down;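 further: probe is the protein aXip251-270 applied at 1 µg/mL to compound-printed slides; binding of probe to printed compounds measured as 667 nm fluorescence plus signal to noise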
[2] = small-molecule binders of probe aNOTCH3, primary screen, biochemical, small-molecule microarray, 635/667 nm fluorescence (AID 1120); conditions: higher = more signal;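 further: probe is a biotin-tagged antibody raised against NOTCH3 rather than NOTCH3 protein; score merges spot fluorescence near 667 nm with spot signal to noise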
[3] = small-molecule binders of probe aNOTCH2, primary screen, biochemical, small-molecule microarray, 635/667 nm fluorescence (AID 1121); conditions: higher = more signal;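 further: score merges feature fluorescence read at 667 nm with its signal to noise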
[4] = molecular target: Carbonic anhydrase 2 (Homo sapiens) (UniProt P00918); test: CAII small-molecule binders, profiling panel, biochemical, small-molecule microarray, Alexa647-labelled CAII (AID 1122); conditions: CAII-A647 binding fluorescence, higher = more signal
[5] = COS7 lysate on small-molecule microarray, probe aHis, 635 nm (AID 1123); conditions: COS7 cell lysate, fluorescence, higher = more signal;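 further: z-score combines 667nm fluorescence intensity with signal-to-noise per printed compound spot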
[6] = compound binding in COS7 lysate, probe aLAP1, primary screen, cell lysate, small-molecule microarray (AID 1124); conditions: probe aLAP1, fluorescence, higher = more signal;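 further: lysate comes from COS7 cells expressing LAP1 and is applied at 0.3 µg/mL; score merges spot fluorescence near 667 nm with signal-to-noise over triplicate slides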
Sam68 (KHDRBS1) = test: Sam68 small-molecule binders, primary screen, biochemical, small-molecule microarray, 635 nm fluorescence (AID 1125); conditions: small-molecule microarray binding, higher = more signal;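 further: score merges 667 nm channel intensity with signal to noise over triplicate slides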
[7] = tested on: Chordin-like protein 2 (CHRDL2); test: CHRDL2 small-molecule binders, primary screen, biochemical, small-molecule microarray, 635 nm fluorescence (AID 1126); conditions: small-molecule microarray binding, fluorescence 635 nm; higher = more signal;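 further: printed compound slides probed with Chrdl2 protein at 4 µg/mL for 1 h at 4 C; score merges 667 nm emission intensity with signal to noise over three replicate slides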
[8] = molecular target: Concanavalin-A (Canavalia ensiformis) (UniProt P02866); test: ConA small-molecule binders, primary screen, artefact control for SMM control protein annotation, biochemical, small-molecule microarray, Alexa647 label, 635 nm (AID 1127); conditions: ConA-A647 binding fluorescence, higher = more signal;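 further: z combines 667 nm emission intensity with signal-to-noise across three replicate slides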
Sequence of Concanavalin-A (Canavalia ensiformis) (P02866 whole entry, looked up): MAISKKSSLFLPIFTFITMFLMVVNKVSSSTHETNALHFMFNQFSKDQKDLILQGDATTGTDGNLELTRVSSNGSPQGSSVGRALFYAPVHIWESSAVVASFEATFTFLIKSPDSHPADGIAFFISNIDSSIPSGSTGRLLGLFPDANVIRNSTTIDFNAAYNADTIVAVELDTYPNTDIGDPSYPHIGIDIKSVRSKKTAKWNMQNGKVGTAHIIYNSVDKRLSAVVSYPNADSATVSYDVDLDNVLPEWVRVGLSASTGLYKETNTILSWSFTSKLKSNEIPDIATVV

[9] = anti-His antibody binders, primary screen, artefact control for SMM control protein annotation, biochemical, small-molecule microarray, 635 nm fluorescence (AID 1128); conditions: anti-His Alexa647 antibody binding, higher = more signal;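 further: score merges feature fluorescence with signal-to-noise for each printed compound spot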
[10] = tested on: Human papillomavirus type 1a E7 protein (residues 1-88); test: HPV1a E7 small-molecule binders, primary screen, biochemical, small-molecule microarray, residues 1-88, 635 nm (AID 1129); conditions: small-molecule microarray binding, fluorescence 635 nm; higher = more signal
[11] = molecular target: Focal adhesion kinase 1 (Homo sapiens) (UniProt Q05397); test: small-molecule microarray binders of FAK, primary screen, biochemical, 635/667 nm fluorescence, BSA, DTT (AID 1130); conditions: PTK2 binding, 635 nm fluorescence, higher = more signal;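 further: composite of spot emission at 667 nm and signal to noise over triplicate slides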
Sequence of Focal adhesion kinase 1 (Homo sapiens) (Q05397 whole entry, looked up): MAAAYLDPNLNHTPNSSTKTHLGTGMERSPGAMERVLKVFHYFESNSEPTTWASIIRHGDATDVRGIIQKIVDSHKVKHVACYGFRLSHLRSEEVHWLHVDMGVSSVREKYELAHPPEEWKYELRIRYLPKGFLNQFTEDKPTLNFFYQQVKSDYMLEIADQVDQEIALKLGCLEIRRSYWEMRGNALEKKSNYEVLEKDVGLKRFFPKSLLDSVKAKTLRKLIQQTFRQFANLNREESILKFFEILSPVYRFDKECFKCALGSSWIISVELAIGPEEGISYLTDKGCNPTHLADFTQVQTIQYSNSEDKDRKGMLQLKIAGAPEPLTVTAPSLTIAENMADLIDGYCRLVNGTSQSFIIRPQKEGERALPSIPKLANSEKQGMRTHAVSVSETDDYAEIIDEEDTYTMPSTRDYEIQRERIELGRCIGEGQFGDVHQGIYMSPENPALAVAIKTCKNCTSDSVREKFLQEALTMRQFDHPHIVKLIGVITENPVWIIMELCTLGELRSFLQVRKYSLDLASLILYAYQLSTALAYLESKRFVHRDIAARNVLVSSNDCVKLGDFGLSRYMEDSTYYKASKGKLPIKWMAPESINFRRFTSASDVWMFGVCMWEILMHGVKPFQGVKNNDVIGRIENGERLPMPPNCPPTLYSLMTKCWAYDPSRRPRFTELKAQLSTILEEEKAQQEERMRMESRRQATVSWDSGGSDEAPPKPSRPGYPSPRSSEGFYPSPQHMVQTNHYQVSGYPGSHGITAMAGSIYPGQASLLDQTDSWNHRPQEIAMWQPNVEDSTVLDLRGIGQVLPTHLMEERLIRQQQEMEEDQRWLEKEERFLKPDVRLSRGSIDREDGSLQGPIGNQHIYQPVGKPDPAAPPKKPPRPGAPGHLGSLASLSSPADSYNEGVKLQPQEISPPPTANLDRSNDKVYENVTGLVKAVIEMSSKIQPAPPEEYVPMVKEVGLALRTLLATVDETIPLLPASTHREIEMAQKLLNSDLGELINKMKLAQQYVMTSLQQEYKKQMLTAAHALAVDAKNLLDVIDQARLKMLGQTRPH

[12] = tested on: Fibrinogen (Alexa647-labelled); test: fibrinogen binders on compound microarrays, profiling panel, artefact control for SMM control-protein annotation, biochemical, small-molecule microarray, 635/667 nm fluorescence (AID 1131); conditions: fibrinogen-A647 binding fluorescence, higher = more signal;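 further: z-score merges 667 nm fluorescence with per-spot signal-to-noise over triplicate slides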
[13] = molecular target: Follistatin (Homo sapiens) (UniProt P19883); test: follistatin binders on small-molecule microarrays, primary screen, biochemical, small-molecule microarray, 635/667 nm fluorescence (AID 1132); conditions: FST binding, 635 nm fluorescence, higher = more signal
Sequence of Follistatin (Homo sapiens) (P19883 whole entry, looked up): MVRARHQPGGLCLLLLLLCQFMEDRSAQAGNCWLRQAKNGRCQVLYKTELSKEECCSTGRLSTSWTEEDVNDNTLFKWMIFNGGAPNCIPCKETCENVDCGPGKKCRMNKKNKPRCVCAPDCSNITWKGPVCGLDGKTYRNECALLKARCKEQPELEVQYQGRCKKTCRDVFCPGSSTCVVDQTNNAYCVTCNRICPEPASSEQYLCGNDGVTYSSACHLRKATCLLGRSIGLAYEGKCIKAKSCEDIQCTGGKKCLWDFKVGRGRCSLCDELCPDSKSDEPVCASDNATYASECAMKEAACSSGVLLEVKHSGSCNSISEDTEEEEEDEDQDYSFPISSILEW

[14] = molecular target: Fibroblast growth factor 2 (Homo sapiens) (UniProt P09038); test: FGF2 binders on small-molecule microarrays, primary screen, biochemical, small-molecule microarray, 635/667 nm fluorescence (AID 1133); conditions: small-molecule microarray binding, FGF2, fluorescence 635/667; higher = more signal
Sequence of Fibroblast growth factor 2 (Homo sapiens) (P09038 whole entry, looked up): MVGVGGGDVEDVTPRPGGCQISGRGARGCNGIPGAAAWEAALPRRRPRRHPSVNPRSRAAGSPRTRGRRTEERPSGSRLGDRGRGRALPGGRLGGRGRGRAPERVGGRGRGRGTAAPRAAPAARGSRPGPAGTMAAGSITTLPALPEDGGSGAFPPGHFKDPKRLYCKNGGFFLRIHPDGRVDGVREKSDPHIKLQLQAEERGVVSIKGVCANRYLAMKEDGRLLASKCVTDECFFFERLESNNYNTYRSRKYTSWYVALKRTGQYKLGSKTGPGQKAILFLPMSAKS

[15] = mitochondrial membrane potential change in A549 cells, profiling panel, cell-based, JC-1 fluorescence, basal, 24 h, 100 nL (AID 1138); conditions: higher = more signal;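 further: A549 lung adenocarcinoma cells under basal conditions with no added stimulus; test concentration not given here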
Lefty1 = Lefty1 binders on small-molecule microarrays, primary screen, biochemical, small-molecule microarray, 635/667 nm fluorescence (AID 1139); conditions: small-molecule microarray binding, fluorescence 635/667; higher = more signal
[16] = tested on: wheat germ agglutinin (Triticum aestivum), Alexa647-labelled; test: wheat germ agglutinin binders on compound microarrays, profiling panel, artefact control for SMM control-protein annotation, biochemical, small-molecule microarray, 635/667 nm fluorescence (AID 1140); conditions: WGA-A647 binding, 635 nm fluorescence, higher = more signal;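 further: score merges 667 nm feature emission with signal to noise over triplicate slides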
[17] = molecular target: Luciferin 4-monooxygenase (Photinus pyralis) (UniProt P08659); test: firefly luciferase enzyme inhibitors, primary screen, biochemical, luminescence, purified enzyme, 2006 set (AID 1141); conditions: SteadyGlo luminescence, 30 min, higher = more signal, called active from +8 up or from −8 down;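 further: cell-free assay with purified firefly luciferase at 100 ng per well in PBS; test concentration not given here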
Sequence of Luciferin 4-monooxygenase (Photinus pyralis) (P08659 whole entry, looked up): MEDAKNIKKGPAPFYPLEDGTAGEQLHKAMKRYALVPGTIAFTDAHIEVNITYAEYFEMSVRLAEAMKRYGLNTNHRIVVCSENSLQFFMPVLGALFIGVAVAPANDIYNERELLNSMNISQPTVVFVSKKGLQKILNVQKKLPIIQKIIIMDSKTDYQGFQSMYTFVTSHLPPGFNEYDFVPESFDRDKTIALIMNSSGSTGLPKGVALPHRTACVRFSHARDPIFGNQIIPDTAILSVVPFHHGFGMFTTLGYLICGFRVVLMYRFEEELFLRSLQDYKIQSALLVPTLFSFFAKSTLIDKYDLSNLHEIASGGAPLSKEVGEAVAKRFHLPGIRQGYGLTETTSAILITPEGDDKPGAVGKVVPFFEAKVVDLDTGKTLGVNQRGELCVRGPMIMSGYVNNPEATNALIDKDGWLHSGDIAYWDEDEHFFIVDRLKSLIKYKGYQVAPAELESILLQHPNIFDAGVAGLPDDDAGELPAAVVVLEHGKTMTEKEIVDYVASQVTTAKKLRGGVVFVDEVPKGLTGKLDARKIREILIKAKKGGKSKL

Compound | composite z-score (Albumin (Bos taurus)) | composite Z-score [1] | composite z-score [2] | composite z-score [3] | composite z-score [4] | composite z-score [5] | composite z-score [6] | composite z-score (Sam68 (KHDRBS1)) | composite z-score [7] | composite z-score [8] | composite z-score [9] | composite z-score [10] | composite z-score [11] | composite z-score [12] | composite z-score [13] | composite z-score [14] | z-score [15] | composite z-score (Lefty1) | composite z-score [16] | z-score [17]
COC(=O)C(CC#Cc1ccc2c(c1)[C@]1(C(=O)N2)[C@H](C(=O)O)[C@H]2C(=O)O[C@H](c3ccccc3)[C@H](c3ccccc3)N2[C@@H]1c1ccc(OCCO)cc1)C(=O)OC | 0.956 | -0.908 (inactive) | 0.123 | -0.0333 | 0.703 | 2.07 | 0.279 | 1.3 | -0.756 | 1.2 | 0.479 | 1.24 | 0.918 | 0.812 | 0.0447 | 0.549 | -0.22 | 0.943 | 1.43 | -4.03 (inactive)
C[C@@H](OCc1ccccc1)C1NC(=O)[C@@]23C(=O)N[C@@H](Cc4ccccc4)C2[C@H](C)[C@@]2(C)O[C@H]2C3/C=C/C/C=C\CNC(=O)[C@@H]2CCCN2C1=O (stereo not given in full) | -0.149 | -0.216 (inactive) | -0.0921 | -0.147 | 0.619 | -0.357 | -0.296 | -0.898 | 0.377 | -0.896 | -0.0278 | -0.443 | -0.709 | -0.632 | 0.0944 | 0.166 | 2.49 | 0.0078 | -0.927 | -1.45 (inactive)
C[N+](C)(C)CCCCNC(=O)[C@@H]1C[C@@H]2C(=O)NCC(=O)N2[C@@H]1c1cccc(OCCO)c1 | -0.656 | 0.617 (inactive) | 0.0297 | -0.19 | 0.434 | 2.15 | 1.27 | 0.781 | 1.29 | 1.14 | 2.59 | 1.15 | -0.421 | 0.78 | 1.49 | 1.94 | 1.87 | 1.6 | 1.02 | -1.9 (inactive)
CC(C)(C)OC(=O)CC[C@@]1(C(=O)NCc2ccccc2)N=C(c2ccc(OCCCO)cc2)O[C@@H]1c1ccccc1CN=[N+]=[N-] | 0.871 | 0.647 (inactive) | 0.33 | -0.0736 | 0.596 | 2.02 | 0.379 | 1.15 | -0.521 | 1.09 | 2.59 | 1.22 | -0.128 | 0.933 | 1.34 | 0.915 | 0.641 | 0.148 | 1.27 | -1.24 (inactive)
COC(=O)c1c2oc(c1C(=O)OC)C(=O)N[C@@H](C(C)C)Cn1nncc1C1(CCCCC1)NC(=O)N[C@H](CO)CC2 | 0.543 | 0.559 (inactive) | -0.126 | -0.131 | 0.86 | 0.942 | -0.162 | -0.0929 | -0.573 | 0.77 | -0.614 | -0.622 | 0.195 | -1.26 | -0.238 | 0.0484 | 2.33 | 0.0278 | -0.719 | -1.25 (inactive)
CC(C)[Si](C#C[Si](C(C)C)(C(C)C)C(C)C)(O[C@H](C)c1cn([C@H](C)c2ccccc2)nn1)C(C)C | -0.0001 | -0.097 (inactive) | -0.122 | -0.0632 | 0.66 | 0.386 | -0.13 | 1.16 | 0.0747 | 0.927 | 0.467 | 0.796 | 0.768 | 0.179 | 0.465 | 0.261 | 1.8 | 0.751 | 0.625 | -1.4 (inactive)
